Screening data as filed in PubChem BioAssay.
Dicer processing = inhibitors of Dicer pre-microRNA processing, primary screen, biochemical, cat-ELCCA, chemiluminescence. Endoribonuclease Dicer (Homo sapiens), Q9UPY3. cat-ELCCA pre-miR-21 Dicer processing; stronger effect = higher value. z-score at 25 µM. hit rate 6% among 47,000; in the data active = z-score above about 3, passing the limit was not always enough;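 note: plate controls were vehicle for no effect and no enzyme for full effect; higher signal means more uncleaved substrate so more Dicer inhibition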
* hit, by the source's call. The full list was thinned out, with hits kept by preference.

Screening COc1ccc(-c2cc(=O)c3ccccc3o2)cc1 returned Dicer processing 0.02.
`CCOC(=O)C1=C(C)N(c2ccc(Br)cc2)C(=O)C1` gave Dicer processing 3.8*.
`COC(=O)c1sccc1N/N=C(\C#N)S(=O)(=O)c1ccc(Cl)cc1` gave Dicer processing 1.1.
CC1=C(C(=O)OC(C)C)C(c2ccccc2Cl)C2=C(CC(c3cccs3)CC2=O)N1 (configuration not stated) was read as Dicer processing 2.7.
For CCOC(=O)C1=C(C(=O)OCC)SC(=C2C(=S)C(C)(C)N(C(C)=O)c3cc(C)ccc32)S1 the results were Dicer processing 3.4*.
Cc1cc(NC(=O)CSc2nc(-c3ccccc3)c(C#N)c(=O)[nH]2)no1 was read as Dicer processing 0.24.
For O=S(=O)(c1ccc(-c2cc(C(F)(F)F)on2)s1)N1CCC(O)CC1 the results were Dicer processing -1.8.
O=C(NC(=S)NCc1ccncc1)c1ccccc1 was read as Dicer processing 3.4*.
`CCOC(=O)c1ccc(CSc2n[nH]c(C)n2)o1` gave Dicer processing -1.
For CCOC(=O)c1c(Cl)c(C(C)(C)C)nc(N2CCOCC2)c1C#N the results were Dicer processing -3.1.
For COc1ccc(S(=O)(=O)Nc2nc(C)cc(C)n2)cc1 the results were Dicer processing 9.7.
Screening COc1nc(C)nc(N/C=C(\C#N)C(=O)C2CC2)n1 returned Dicer processing 1.4.
`COc1ccc(/C(O)=C2\C(=O)C(=O)N(CCCn3ccnc3)C2c2ccc(Cl)cc2)cc1` (configuration not stated) gave Dicer processing 0.06.
CCCOC(=O)C1=C(C)NC2=C(C(=O)CC(c3ccccc3OC)C2)C1c1coc2ccccc2c1=O (configuration not stated) was read as Dicer processing 6*.
For Cc1cc(S(=O)(=O)Cc2ccc(N)cc2)c(C)cc1Cl the results were Dicer processing -0.4.
`CCOC(=O)CCc1nc2ccccc2[nH]1` gave Dicer processing 0.58.
Screening COC(=O)c1ccsc1NC(=O)c1cccs1 returned Dicer processing -0.03.
For O=C1CS/C(=N\N=C\c2c(Cl)cccc2Cl)N1 the results were Dicer processing -0.44.
For O=C(O)C1CC(=O)N(c2ccc(Oc3ccccc3)cc2)C1 (configuration not stated) the results were Dicer processing 1.6.
Cc1cc(NC(NC(=O)c2ccccc2C)(C(F)(F)F)C(F)(F)F)no1 was read as Dicer processing 1.7.
For CC1=C(C(=O)OCC2CCCO2)C(c2ccccc2C)C2=C(CC(C)(C)CC2=O)N1 (configuration not stated) the results were Dicer processing -0.02.
`COc1cc(C2c3c(oc4ccc(Br)cc4c3=O)C(=O)N2Cc2ccccc2)ccc1O` (configuration not stated) gave Dicer processing 2.4.
Screening COc1cccc(CNC(=S)SCC(=O)C(C)(C)C)c1 returned Dicer processing -0.47.
Screening c1ccc2c(c1)nc(NCc1ccncc1)n2CCN1CCOCC1 returned Dicer processing 2.5.
Screening Cc1ccc2ccc(C(Nc3ccccn3)c3cccs3)c(O)c2n1 (configuration not stated) returned Dicer processing 2.8.
`COc1ccc(-c2cc(C(=O)O)c3ccccc3n2)c(OC)c1` gave Dicer processing 4.5*.
Screening O=C1CC(c2ccccc2)Sc2nc(-c3ccc(F)cc3)nn21 (configuration not stated) returned Dicer processing -0.47.
COc1ccc(CNCc2cc(OC)ccc2OC)cc1 was read as Dicer processing 1.3.
Screening CC(=O)C(Sc1ccc(Cl)cc1)C(C)=O returned Dicer processing -0.13.
Screening Cc1cc(C)c(C(=O)CC2(O)C(=O)Nc3ccc(C)cc32)c(C)c1 (configuration not stated) returned Dicer processing 1.2.
Screening C=C(C)CSc1nnc2c(n1)[nH]c1ccccc12 returned Dicer processing 3.6*.
For N#CC(=C1SCCS1)S(=O)(=O)Cc1ccco1 the results were Dicer processing -0.54.
`CC(C)OC(=O)c1cccc(C(=O)Oc2ccc(Br)cc2)n1` gave Dicer processing 4.4*.
`COC(=O)c1c(NS(=O)(=O)c2ccc(OC)c(OC)c2)sc2c1CCCC2` gave Dicer processing -0.23.
Cc1ccc(S(=O)(=O)Oc2c(-c3ccccc3)c(=O)n(C)c3ccccc23)cc1 was read as Dicer processing -1.1.
`Cc1ncc(-c2nnnn2-c2ccccc2)c(-c2cccc(Cl)c2)n1` gave Dicer processing 0.
`Cc1cc2nc(Nc3ncc4c(n3)CC(c3cccs3)CC4=O)nc(C)c2cc1C` (configuration not stated) gave Dicer processing 0.67.
